Source: PubChem BioAssay (EPA / NIEHS)
Records with an inconclusive call do not appear. The source made the active and inactive calls. Rule for the calls, unless noted: active = hit-call score of the fitted dose curve at least 0.9, where 1 is the maximum; inactive = score below 0.9.

Assays:
[1] = target: Nuclear respiratory factor 1 (Homo sapiens) (UniProt Q16656); experiment: ATG_NRF1_CIS: Attagene CIS-FACTORIAL HepG2 Assay for human Nuclear Respiratory Factor 1 (NRF1) Orphan Gene (AID 2282987); conditions: HepG2 NRF1 cis-element reporter, Attagene multiplex; actives raise or lower the signal
Outline: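 Human hepatoma HepG2 cells carrying transfected promoter-regulated reporter units were incubated with test chemicals for 24 h. Reporter transcripts were measured by RT-PCR plus capillary electrophoresis, and endpoints derived by bidirectional fitting with DMSO as baseline.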

[2] = ATG_NFI_CIS: Attagene CIS-FACTORIAL HepG2 Assay for human Nuclear Factor I (NFI) (AID 2282989); conditions: HepG2 cis-regulatory reporter, NFI response element transcription; actives raise or lower the signal
Outline: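 Cells: human liver HepG2, transiently transfected with promoter-regulated reporter transcription units. Exposure 24 h. Detection: fluorescent RT-PCR products separated by capillary electrophoresis, normalised to DMSO negative control.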

[3] = target: Myc proto-oncogene protein (Homo sapiens) (UniProt P01106); experiment: ATG_Myc_CIS: Attagene CIS-FACTORIAL HepG2 Assay for human Myelocytomatosis (Myc) Proto-Oncogene Transcription Factor (AID 2282990); conditions: HepG2, Attagene cis-reporter transcription factor activity; actives raise or lower the signal
Outline: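 After 24 h chemical treatment of HepG2 cells carrying multiplexed cis-regulated reporter constructs, reporter transcripts quantified by RT-PCR and capillary electrophoresis of fluorescent fragments. Gain or loss fitted against DMSO baseline.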

[4] = ATG_NF_kB_CIS: Attagene CIS-FACTORIAL HepG2 Assay for human Nuclear Factor Kappa B (NF-kB) (AID 2282991); conditions: HepG2 Attagene cis-factorial NF-kB reporter mRNA; actives raise or lower the signal
Outline: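 Multiplexed cis-reporter assay in transiently transfected HepG2. 24 h treatment; RNA isolated, RT-PCR, labelled fragments resolved by CE. DMSO baseline.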

[5] = ATG_NRF2_ARE_CIS: Attagene CIS-FACTORIAL HepG2 Assay for human Nuclear Factor Erythroid 2 Related Factor 2 (NFR2) response to Antioxidant Response Elements (ARE) (AID 2282992); conditions: HepG2 Attagene ARE/NRF2 reporter, transcription factor activity; actives raise or lower the signal;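 for AC50: reporter mRNA level measured by RT-PCR and capillary electrophoresis fluorescence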
Outline: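 Readout: reporter mRNA quantified by RT-PCR plus FAM-labelled primer extension, HpaI digestion and capillary electrophoresis, 24 h after dosing transfected HepG2 cells. Gain or loss of signal is fitted bidirectionally against DMSO baseline.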

[6] = ATG_Oct_MLP_CIS: Attagene CIS-FACTORIAL HepG2 Assay for human Octamer-Binding Transcription Factor (Oct) (AID 2282993); conditions: HepG2 Attagene cis-factorial Oct reporter, mRNA; actives raise or lower the signal
Outline: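 HepG2, transient MRTU transfection, cis promoter elements; 24 h dosing; RT-PCR/CE fluorescence read-out of reporter mRNA; fit both directions vs DMSO.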

[7] = target: human Peroxisome Proliferator-activated Receptor alpha (PPARa), PPARA (gene 5465) (UniProt Q07869); experiment: ATG_PPARa_TRANS: Attagene TRANS-FACTORIAL HepG2 Assay for human Peroxisome Proliferator-activated Receptor alpha (PPARa) (AID 2283001; active = hit-call score of the fitted dose curve at least 0.9, where 1 is the maximum)
Outline: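 Transfected HepG2 cells treated with test chemical for 24 h. RNA isolated, reverse-transcribed with oligo(dT), PCR-amplified, FAM-labelled and HpaI-digested. Fragments sized by capillary electrophoresis; gain-of-signal fit relative to DMSO.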

[8] = target: Peroxisome proliferator-activated receptor gamma (Homo sapiens) (UniProt P37231); experiment: ATG_PPARg_TRANS: Attagene TRANS-FACTORIAL HepG2 Assay for human Peroxisome Proliferator-activated Receptor-gamma (PPARg) (AID 2283007; active = hit-call score of the fitted dose curve at least 0.9, where 1 is the maximum)
Outline: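 Human hepatoma HepG2, transient MRTU transfection, 24 h treatment. mRNA reporter signal by RT-PCR plus capillary electrophoresis, fluorescence detection; fitted for increase over DMSO negative control.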

[9] = target: Nuclear receptor subfamily 1 group I member 2 (Homo sapiens) (UniProt O75469); experiment: ATG_PXR_TRANS: Attagene TRANS-FACTORIAL HepG2 Assay for human Pregnane X Receptor (PXR) (AID 2283008; active = hit-call score of the fitted dose curve at least 0.9, where 1 is the maximum)
Outline: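 Trans-factorial format: exogenous NR-Gal4 fusion activity, not endogenous factor, in transfected human HepG2 liver cells. After 24 h dosing, RNA isolated, reverse-transcribed, amplified and resolved by capillary electrophoresis; induction scored versus DMSO.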

[10] = target: human RAR-related Orphan Receptor beta (RORb), RORB (gene 6096) (UniProt Q92753); experiment: ATG_RORb_TRANS: Attagene TRANS-FACTORIAL HepG2 Assay for human RAR-related Orphan Receptor beta (RORb) (AID 2283010; active = hit-call score of the fitted dose curve at least 0.9, where 1 is the maximum)
Outline: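 HepG2, transient MRTU transfection (GAL4-UAS reporters, exogenous NR-Gal4 chimeras); 24 h compound exposure; total RNA → RT-PCR → 6-FAM primer extension → HpaI digest → CE fluorescence. Positive direction vs DMSO baseline.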

[11] = target: Cellular tumor antigen p53 (Homo sapiens) (UniProt P04637); experiment: ATG_p53_CIS: Attagene CIS-FACTORIAL HepG2 Assay for human p53 Transcription Factor (AID 2282994); conditions: HepG2 p53 cis-element reporter, Attagene mRNA; actives raise or lower the signal
Outline: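 Read-out: reporter mRNA by RT-PCR plus capillary electrophoresis with fluorescence detection. Human HepG2 liver cells carried transfected multi-reporter cis-element constructs, dosed 24 h. Gain or loss of signal fitted bidirectionally against DMSO control.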

[12] = target: human Peroxisome Proliferator-activated Receptor delta (PPARd), PPARD (gene 5467) (UniProt Q03181); experiment: ATG_PPARd_TRANS: Attagene TRANS-FACTORIAL HepG2 Assay for human Peroxisome Proliferator-activated Receptor delta (PPARd) (AID 2283002; active = hit-call score of the fitted dose curve at least 0.9, where 1 is the maximum)
Outline: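 Read-out is induced reporter mRNA, quantified by RT-PCR with fluorescent labelling and capillary electrophoresis after 24 h dosing. Cells are HepG2 transiently carrying multiple GAL4-UAS reporter units driven by exogenous NR-GAL4 chimeras; DMSO serves as baseline.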

[13] = target: Retinoic acid receptor alpha (Homo sapiens) (UniProt P10276); experiment: ATG_RARa_TRANS: Attagene TRANS-FACTORIAL HepG2 Assay for human Retinoic Acid Receptor alpha (RARa) (AID 2283005; active = hit-call score of the fitted dose curve at least 0.9, where 1 is the maximum)
Outline: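 Reporter transcripts, measured by RT-PCR with fluorescent labeling and capillary electrophoresis after 24 h dosing, reflect activity of an exogenous human RARa–GAL4 fusion in transiently transfected HepG2. Fitted for increase relative to DMSO.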

[14] = target: human Retinoic Acid Receptor gamma (RARg), RARG (gene 5916) (UniProt P13631); experiment: ATG_RARg_TRANS: Attagene TRANS-FACTORIAL HepG2 Assay for human Retinoic Acid Receptor gamma (RARg) (AID 2283009; active = hit-call score of the fitted dose curve at least 0.9, where 1 is the maximum)
Outline: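 Readout: reporter transcript levels via RT-PCR, 6-FAM primer-extension labelling, HpaI digestion and capillary electrophoresis. Cells: HepG2 carrying transfected RARg-GAL4 chimera plus UAS reporter set. Dosing 24 h; DMSO negative control.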

[15] = BSK_3C_TissueFactor: BioMAP Diversity Plus: 3C Assay for Tissue Factor Biomarker Activity (AID 2282997); conditions: BioMAP 3C HUVEC, tissue factor biomarker readout; actives raise or lower the signal
Outline: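 After a 24 h chemical exposure of primary human umbilical vein endothelial cells, Tissue Factor levels were quantified by ELISA.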

[16] = BSK_3C_uPAR: BioMAP Diversity Plus: 3C Assay for Urokinase-type plasminogen activator receptor (uPAR) Biomarker Activity (AID 2282998); conditions: BioMAP 3C HUVEC, uPAR biomarker ELISA; actives raise or lower the signal
Outline: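 A multiplexed primary-cell system built on human umbilical vein endothelium was used, with chemical present for 24 h before reading. Cell-surface uPAR was detected by ELISA; signal change in either direction counted against DMSO.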

[17] = BSK_3C_VCAM1: BioMAP Diversity Plus: 3C Assay for Vascular cell adhesion molecule 1 (VCAM1) Biomarker Activity (AID 2282999); conditions: BioMAP 3C HUVEC, VCAM1 ELISA, cytokine-stimulated; actives raise or lower the signal
Outline: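 Activity fitted in both directions relative to DMSO, with ELISA measurement of the surface marker on primary HUVEC (3C) at 24 h post-treatment; parallel SRB staining (0.1% SRB, TCA-fixed, 560 nm) flagged overt cytotoxicity.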

[18] = BSK_4H_Eotaxin3: BioMAP Diversity Plus: 4H Assay for Eotaxin 3 Biomarker Activity (AID 2283000); conditions: primary human endothelial cells (HUVEC); actives raise or lower the signal;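 note: CCL26 protein level quantified by ELISA in parallel with SRB cytotoxicity check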
Outline: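 Chemicals were added to human umbilical vein endothelium cultures, and Eotaxin-3 was quantified by ELISA at 24 h. Values were derived by bidirectional fitting with DMSO serving as negative control and activity baseline.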

[19] = read-out: Intercellular Adhesion Molecule 1 (ICAM1), ICAM1 (gene 3383); experiment: BSK_3C_ICAM1: BioMAP Diversity Plus: 3C Assay for Intercellular Adhesion Molecule 1 (ICAM1) Biomarker Activity (AID 2283003); conditions: primary human endothelial cells (HUVEC); actives raise or lower the signal
Outline: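 ELISA read-out of ICAM-1; HUVEC (primary human), 3C system, 24 h post-dosing; bidirectional fit vs DMSO baseline.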

[20] = BSK_3C_Proliferation: Cell Proliferation Assessment in the BioMAP Diversity Plus: 3C Assay (AID 2283006); conditions: primary human endothelial cells (HUVEC)
Outline: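 HUVEC, sub-confluent; 48 h chemical exposure; 10% TCA fix, 0.1% SRB stain, A560 total protein. Gain or loss of signal fitted both directions vs DMSO control.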

Measured: AC50

Peroxisome proliferator-activated receptor gamma (Homo sapiens), sequence (P37231 whole entry, looked up): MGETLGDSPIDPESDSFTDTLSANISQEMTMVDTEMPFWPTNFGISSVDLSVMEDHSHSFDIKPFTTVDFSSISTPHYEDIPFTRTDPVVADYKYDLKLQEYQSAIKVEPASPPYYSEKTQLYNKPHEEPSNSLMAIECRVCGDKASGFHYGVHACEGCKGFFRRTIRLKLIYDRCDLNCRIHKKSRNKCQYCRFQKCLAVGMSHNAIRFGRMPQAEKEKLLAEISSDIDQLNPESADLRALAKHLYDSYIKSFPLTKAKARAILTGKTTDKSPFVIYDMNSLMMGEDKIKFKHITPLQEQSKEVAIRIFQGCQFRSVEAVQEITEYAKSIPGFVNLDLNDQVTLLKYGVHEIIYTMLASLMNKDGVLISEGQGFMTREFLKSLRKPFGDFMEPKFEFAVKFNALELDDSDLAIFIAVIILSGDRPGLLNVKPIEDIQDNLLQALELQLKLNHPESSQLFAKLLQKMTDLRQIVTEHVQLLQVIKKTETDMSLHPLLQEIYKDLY
human RAR-related Orphan Receptor beta (RORb), RORB (gene 6096), sequence (Q92753 whole entry, looked up, the tested form may be a part): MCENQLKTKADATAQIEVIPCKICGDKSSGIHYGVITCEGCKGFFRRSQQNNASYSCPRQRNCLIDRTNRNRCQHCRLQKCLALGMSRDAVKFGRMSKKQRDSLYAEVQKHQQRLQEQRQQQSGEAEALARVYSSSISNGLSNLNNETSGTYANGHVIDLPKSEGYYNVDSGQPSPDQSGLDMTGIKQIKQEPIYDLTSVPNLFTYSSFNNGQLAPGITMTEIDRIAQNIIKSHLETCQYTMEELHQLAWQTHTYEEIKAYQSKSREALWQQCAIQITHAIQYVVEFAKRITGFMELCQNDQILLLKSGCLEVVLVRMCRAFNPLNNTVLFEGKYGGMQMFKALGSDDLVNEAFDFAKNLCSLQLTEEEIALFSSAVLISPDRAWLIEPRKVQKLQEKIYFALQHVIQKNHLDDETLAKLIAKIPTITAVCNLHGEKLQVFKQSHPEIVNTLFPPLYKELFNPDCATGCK
human Peroxisome Proliferator-activated Receptor alpha (PPARa), PPARA (gene 5465), sequence (Q07869 whole entry, looked up, the tested form may be a part): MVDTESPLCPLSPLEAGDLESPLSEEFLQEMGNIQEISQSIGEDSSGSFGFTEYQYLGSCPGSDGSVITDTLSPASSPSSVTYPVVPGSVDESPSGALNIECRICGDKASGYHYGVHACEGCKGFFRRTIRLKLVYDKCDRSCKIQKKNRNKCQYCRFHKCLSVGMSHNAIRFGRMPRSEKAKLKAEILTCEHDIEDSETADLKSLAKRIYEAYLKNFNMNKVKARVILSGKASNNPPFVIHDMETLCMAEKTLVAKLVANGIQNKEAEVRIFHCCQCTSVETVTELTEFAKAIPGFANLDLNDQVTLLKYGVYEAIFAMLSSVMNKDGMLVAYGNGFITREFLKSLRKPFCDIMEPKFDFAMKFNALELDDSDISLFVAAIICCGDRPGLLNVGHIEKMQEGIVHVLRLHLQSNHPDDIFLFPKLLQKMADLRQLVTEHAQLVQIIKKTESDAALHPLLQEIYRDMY
Myc proto-oncogene protein (Homo sapiens), sequence (P01106 whole entry, looked up, the tested form may be a part): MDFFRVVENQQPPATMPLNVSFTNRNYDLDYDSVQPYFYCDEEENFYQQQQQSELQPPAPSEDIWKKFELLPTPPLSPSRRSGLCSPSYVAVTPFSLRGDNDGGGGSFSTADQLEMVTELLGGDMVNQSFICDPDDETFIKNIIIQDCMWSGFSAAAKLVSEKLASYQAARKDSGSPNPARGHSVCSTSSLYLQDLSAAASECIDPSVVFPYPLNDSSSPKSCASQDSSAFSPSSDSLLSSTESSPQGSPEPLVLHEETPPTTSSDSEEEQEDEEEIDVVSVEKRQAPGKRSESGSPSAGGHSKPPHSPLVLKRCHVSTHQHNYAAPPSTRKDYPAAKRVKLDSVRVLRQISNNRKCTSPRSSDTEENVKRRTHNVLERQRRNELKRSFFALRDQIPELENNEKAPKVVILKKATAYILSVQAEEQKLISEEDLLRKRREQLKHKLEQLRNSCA
Cellular tumor antigen p53 (Homo sapiens), sequence (P04637 whole entry, looked up): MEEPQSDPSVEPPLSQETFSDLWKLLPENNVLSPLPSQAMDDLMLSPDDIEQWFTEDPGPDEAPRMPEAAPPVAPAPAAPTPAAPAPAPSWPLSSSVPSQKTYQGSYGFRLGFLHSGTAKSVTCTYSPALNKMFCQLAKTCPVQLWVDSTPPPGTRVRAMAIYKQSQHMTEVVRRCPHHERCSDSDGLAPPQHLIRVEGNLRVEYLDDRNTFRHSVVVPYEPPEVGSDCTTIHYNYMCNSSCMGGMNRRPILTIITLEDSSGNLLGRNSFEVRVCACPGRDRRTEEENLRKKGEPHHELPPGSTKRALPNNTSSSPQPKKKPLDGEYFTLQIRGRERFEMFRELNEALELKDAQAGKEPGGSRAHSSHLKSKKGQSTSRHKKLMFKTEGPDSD
human Peroxisome Proliferator-activated Receptor delta (PPARd), PPARD (gene 5467), sequence (Q03181 whole entry, looked up, the tested form may be a part): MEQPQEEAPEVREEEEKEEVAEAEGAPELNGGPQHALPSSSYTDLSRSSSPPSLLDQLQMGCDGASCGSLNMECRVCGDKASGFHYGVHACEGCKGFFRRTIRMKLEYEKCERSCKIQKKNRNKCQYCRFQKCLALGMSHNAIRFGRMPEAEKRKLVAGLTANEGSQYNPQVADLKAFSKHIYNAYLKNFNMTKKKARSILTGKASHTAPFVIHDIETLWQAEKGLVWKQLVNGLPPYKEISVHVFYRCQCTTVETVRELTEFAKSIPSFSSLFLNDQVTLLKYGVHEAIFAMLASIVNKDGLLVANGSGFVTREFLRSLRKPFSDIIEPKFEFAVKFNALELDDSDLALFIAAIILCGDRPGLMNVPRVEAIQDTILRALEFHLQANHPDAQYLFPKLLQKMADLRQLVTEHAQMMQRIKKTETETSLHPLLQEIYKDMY
Nuclear receptor subfamily 1 group I member 2 (Homo sapiens), sequence (O75469 whole entry, looked up, the tested form may be a part): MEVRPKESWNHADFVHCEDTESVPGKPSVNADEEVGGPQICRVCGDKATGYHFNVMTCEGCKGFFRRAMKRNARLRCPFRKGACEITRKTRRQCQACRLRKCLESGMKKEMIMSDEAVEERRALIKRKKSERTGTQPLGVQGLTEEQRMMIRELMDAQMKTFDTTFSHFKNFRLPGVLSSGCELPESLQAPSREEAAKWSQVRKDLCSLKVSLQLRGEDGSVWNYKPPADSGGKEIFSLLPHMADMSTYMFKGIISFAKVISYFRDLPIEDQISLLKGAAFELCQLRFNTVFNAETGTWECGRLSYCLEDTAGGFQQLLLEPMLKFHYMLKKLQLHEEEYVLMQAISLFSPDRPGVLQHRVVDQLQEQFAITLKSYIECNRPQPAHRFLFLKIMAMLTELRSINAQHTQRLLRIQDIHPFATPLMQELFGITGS
Nuclear respiratory factor 1 (Homo sapiens), sequence (Q16656 whole entry, looked up): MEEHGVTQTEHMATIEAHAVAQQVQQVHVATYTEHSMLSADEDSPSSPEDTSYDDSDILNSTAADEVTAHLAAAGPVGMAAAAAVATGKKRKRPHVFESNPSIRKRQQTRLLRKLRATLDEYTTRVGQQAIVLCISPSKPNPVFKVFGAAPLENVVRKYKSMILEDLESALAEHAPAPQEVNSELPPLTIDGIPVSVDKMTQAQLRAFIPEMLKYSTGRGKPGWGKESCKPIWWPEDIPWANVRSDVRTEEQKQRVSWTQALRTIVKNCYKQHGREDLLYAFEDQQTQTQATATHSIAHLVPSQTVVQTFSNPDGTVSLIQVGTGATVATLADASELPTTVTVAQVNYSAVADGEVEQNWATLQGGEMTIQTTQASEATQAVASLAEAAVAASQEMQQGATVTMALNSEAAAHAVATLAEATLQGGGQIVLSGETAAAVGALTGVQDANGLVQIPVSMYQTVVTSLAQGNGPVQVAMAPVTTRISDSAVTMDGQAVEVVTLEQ
human Retinoic Acid Receptor gamma (RARg), RARG (gene 5916), sequence (P13631 whole entry, looked up, the tested form may be a part): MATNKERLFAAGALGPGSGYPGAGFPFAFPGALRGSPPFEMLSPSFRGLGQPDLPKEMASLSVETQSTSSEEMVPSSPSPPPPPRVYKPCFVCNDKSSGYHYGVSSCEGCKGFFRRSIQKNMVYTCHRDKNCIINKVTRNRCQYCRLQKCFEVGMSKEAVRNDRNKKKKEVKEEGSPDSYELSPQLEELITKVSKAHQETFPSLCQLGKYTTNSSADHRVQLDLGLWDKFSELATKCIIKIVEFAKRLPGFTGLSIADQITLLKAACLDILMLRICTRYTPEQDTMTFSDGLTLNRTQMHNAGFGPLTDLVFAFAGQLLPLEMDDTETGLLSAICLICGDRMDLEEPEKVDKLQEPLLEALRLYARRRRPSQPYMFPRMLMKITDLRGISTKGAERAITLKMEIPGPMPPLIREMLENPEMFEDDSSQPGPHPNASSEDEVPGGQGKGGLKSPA
Retinoic acid receptor alpha (Homo sapiens), sequence (P10276 whole entry, looked up, the tested form may be a part): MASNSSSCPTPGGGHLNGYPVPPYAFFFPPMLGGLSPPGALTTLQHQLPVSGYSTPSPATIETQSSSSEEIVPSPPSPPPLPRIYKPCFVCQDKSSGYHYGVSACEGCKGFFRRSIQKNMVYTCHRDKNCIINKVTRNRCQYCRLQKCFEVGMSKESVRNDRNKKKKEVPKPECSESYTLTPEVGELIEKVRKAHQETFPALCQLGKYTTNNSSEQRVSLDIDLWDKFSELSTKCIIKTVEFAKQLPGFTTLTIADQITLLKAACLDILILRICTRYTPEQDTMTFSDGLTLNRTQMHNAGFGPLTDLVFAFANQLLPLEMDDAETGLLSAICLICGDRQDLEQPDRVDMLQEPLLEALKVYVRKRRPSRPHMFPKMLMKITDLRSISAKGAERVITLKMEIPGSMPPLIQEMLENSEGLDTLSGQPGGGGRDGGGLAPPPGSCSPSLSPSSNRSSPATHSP

COc1cc(OC)c2ccc(=O)oc2c1
inactive: [1] | [2] | [3] | [4] | [5] | [6] | [7] | [8] | [9] | [10]

CCCCCCCCCCOC(=O)c1ccccc1C(=O)OCCCCCCCC
inactive: [1] | [2] | [3] | [4] | [5] | [6] | [11] | [12] | [8] | [9]

CCCCCCCCOC(=O)c1ccc(O)cc1
inactive: [1] | [2] | [3] | [4] | [5] | [6] | [7] | [13] | [9] | [14] | [10]

O=C(O)c1ccc(C(=O)O)c(C(=O)O)c1
inactive: [1] | [2] | [3] | [4] | [5] | [6] | [12]

O=[N+]([O-])c1cc(N(CCO)CCO)ccc1NCCO
inactive: [1] | [2] | [3] | [4] | [5] | [6] | [11] | [12]

COc1ccccc1O
inactive: [1] | [2] | [3] | [4] | [5] | [6] | [11] | [12] | [8] | [9] | [10]

CCCCCCC(O)CCOC(C)=O (stereo not given)
active: [9] 15.2 µM
inactive: [1] | [2] | [3] | [4] | [5] | [6] | [11] | [8]

CC(=O)CC(C)(C)C1CCCCC1
inactive: [1] | [2] | [3] | [4] | [5] | [6] | [11] | [12] | [13] | [9] | [14]

CCC(C)COC(=O)CC(C)C (stereo not given)
inactive: [1] | [2] | [3] | [4] | [5] | [6] | [11] | [7] | [10]

O=C1CCC(=O)N1
inactive: [1] | [2] | [3] | [4] | [5] | [6] | [11] | [12]

COc1ccc(N)c(C)c1
inactive: [1] | [2] | [3] | [4] | [6] | [12]
active: [5] 46.3 µM

CCC(CC)CO
inactive: [1] | [2] | [3] | [4] | [5] | [6] | [8] | [9]

CC/C=C\C#N
inactive: [1] | [2] | [3] | [4] | [5] | [6] | [11] | [12] | [8] | [9]

C=C(C)C(=O)OCCOCCOC(=O)C(=C)C
inactive: [1] | [2] | [3] | [4] | [5] | [6] | [7] | [8] | [9]

c1ccc(Cc2ccccc2)cc1
inactive: [1] | [2] | [3] | [4] | [5] | [6] | [11] | [7] | [8] | [9] | [10]

C=C/C(C)=C/C/C=C(\C)CCC=C(C)C
inactive: [1] | [2] | [3] | [6] | [11] | [12]
active: [4] 100 µM | [5] 67.1 µM | [9] 6.85 µM

CC/C=C\CCCCO
inactive: [1] | [2] | [3] | [4] | [5] | [6] | [11] | [8] | [9] | [10]

Nc1ccn([C@H]2CC[C@@H](CO)O2)c(=O)n1
inactive: [1] | [2] | [3] | [4] | [5] | [6] | [11] | [8] | [9]

CCC(C)(C)c1cc(O)c(C(C)(C)CC)cc1O
active: [1] 12.3 µM | [2] 5.78 µM | [4] 60.4 µM | [5] 3.81 µM | [11] 33.4 µM | [9] 7.37 µM
inactive: [3] | [6] | [12]

O=S(=O)(O)c1cc(S(=O)(=O)O)c2c(N=Nc3ccccc3)c(O)ccc2c1
inactive: [1] | [2] | [3] | [4] | [5] | [6] | [11] | [7] | [9] | [10]

OCC=Cc1ccccc1
inactive: [1] | [2] | [3] | [4] | [6] | [7] | [12] | [9]
active: [5] 65.9 µM

C1COCO1
inactive: [1] | [2] | [3] | [4] | [5] | [6] | [7] | [8]

CCC(C)(C)C1CCC(OC)CC1 (stereo not given)
active: [9] 8.16 µM
inactive: [1] | [2] | [3] | [4] | [5] | [6] | [11] | [12]

OC[C@@H](O)[C@H](O)[C@@H](O)[C@@H](O)CO
inactive: [1] | [2] | [3] | [4] | [5] | [6] | [11] | [13] | [9] | [14]

CCn1cc(C(=O)O)c(=O)c2ccc(C)nc21
not listed: [7] | [9] | [11] | [12] | [13] | [14]
inactive: all other assays above

CC(C)OB(OC(C)C)OC(C)C
inactive: [1] | [2] | [3] | [4] | [5] | [6] | [11] | [8] | [10]
